The record followed here is PubChem BioAssay (NCI).

This is part of a sample that, as a whole, favours compounds with a hit. Of some 83,000 tested, about 20% had one in any assay.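 Compound tested at a single concentration for 48 hours in 96-well plates; a percent growth value below 10 was scored as active.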 Unmarked numbers belong to inactive results. The source made the active and inactive calls.

Test systems include SK-MEL-2 melanoma; SN12C renal; UO-31 renal; TK-10 renal; ACHN renal; CAKI-1 renal; A498 renal; CCRF-CEM leukemia; MOLT-4 leukemia; SR leukemia; OVCAR-8 ovarian; OVCAR-5 ovarian; OVCAR-4 ovarian; SK-OV-3 ovarian; IGROV1 ovarian; OVCAR-3 ovarian; HS 578T breast; NCI/ADR-RES ovarian; RPMI-8226 leukemia.
Test in all cases: NCI-60 one-dose screen, 48 h (100 = growth as untreated, 0 = no growth, -100 = all killed)
What all share (conditions): 10 µM unless noted

On to `CCCCC(N)(C(=O)O)C1CCCC1` (configuration not stated), for which the growth in the experiment on SK-MEL-2 melanoma was 117%; in the experiment with SN12C renal, 96.1%; with UO-31 renal it was 90.9%; in the experiment with TK-10 renal, 104%; with ACHN renal, 96.9%; with CAKI-1 renal, 93%. Besides, the growth with A498 renal is 82.4%; in the experiment on CCRF-CEM leukemia it was 97.9%; in the experiment on MOLT-4 leukemia, 123%; in the experiment with SR leukemia it was 96.4%; in the experiment with OVCAR-8 ovarian it was 97.2%; in the experiment with OVCAR-5 ovarian, 97.8%. For the same molecule, the growth is 103% in the experiment with OVCAR-4 ovarian; 117% with SK-OV-3 ovarian; 110% in the experiment on IGROV1 ovarian; 116% in the experiment with OVCAR-3 ovarian; 122% in the experiment on HS 578T breast; 97.4% in the experiment with NCI/ADR-RES ovarian.
As to `O=C1Nc2ccc(Br)cc2C1=N/C=c1\[nH]c(=O)/c(=C/c2ccc(Cl)cc2)s1`, the growth in the experiment with SK-MEL-2 melanoma was 99.7%; in the experiment on SN12C renal it was 102%; with UO-31 renal, 85.2%; in the experiment with TK-10 renal, 101%; with ACHN renal, 90.8%; in the experiment on CAKI-1 renal it was 101%. Besides, the growth with A498 renal was 94.5%; in the experiment with CCRF-CEM leukemia, 87.9%; with MOLT-4 leukemia, 90.9%; in the experiment on SR leukemia it was 81.6%; with RPMI-8226 leukemia, 98.2%; with OVCAR-4 ovarian, 108%. Further, the growth in the experiment with SK-OV-3 ovarian is 91.4%; in the experiment with IGROV1 ovarian it was 105%; in the experiment with HS 578T breast, 100%; in the experiment with NCI/ADR-RES ovarian, 104%.
In the case of `C[N+](C)(C)c1ccc(CC2c3ccccc3-c3ccccc32)cc1`, the growth is 81.5% in the experiment on SK-MEL-2 melanoma; 21.3% in the experiment on SN12C renal; 90.9% with UO-31 renal; 93.3% in the experiment with TK-10 renal; 99.9% with ACHN renal; 86.8% in the experiment on CAKI-1 renal. The growth was 70.5% in the experiment with A498 renal; 69.9% with CCRF-CEM leukemia; 76.4% in the experiment on MOLT-4 leukemia; 85% with SR leukemia; 68.6% in the experiment on RPMI-8226 leukemia; 86.1% in the experiment with OVCAR-5 ovarian. The growth with OVCAR-4 ovarian was 85.2%; in the experiment on SK-OV-3 ovarian it was 75.3%; with IGROV1 ovarian, 64.4%; in the experiment on OVCAR-3 ovarian, 67%; in the experiment with HS 578T breast it was 4.68% (active); in the experiment with NCI/ADR-RES ovarian, 107%.
On to `Nc1c(C(=O)Nc2c(Cl)cccc2Cl)sc2nc3c(cc12)CCCCC3`, for which the growth in the experiment on SK-MEL-2 melanoma is 62.8%; in the experiment with SN12C renal, 61.7%; in the experiment with UO-31 renal, 63.9%; with TK-10 renal, 69%; in the experiment with ACHN renal, 58.5%; with CAKI-1 renal it was 69.4%. Moreover, the growth in the experiment with A498 renal is 30%; in the experiment on CCRF-CEM leukemia it was 43.7%; in the experiment with MOLT-4 leukemia, 54.4%; in the experiment on SR leukemia, 16.7%; in the experiment with OVCAR-8 ovarian it was 51.8%; in the experiment with OVCAR-5 ovarian it was 79.8%. The growth is 56.6% with SK-OV-3 ovarian; 73% with IGROV1 ovarian; 52.8% in the experiment with OVCAR-3 ovarian; 59% in the experiment on HS 578T breast; 53.5% in the experiment on NCI/ADR-RES ovarian.
Turning to `COc1cc(CNC(=O)CCSc2nc3ccccc3c(=O)n2Cc2cc(OC)c(OC)c(OC)c2)cc(OC)c1OC`, the growth with SK-MEL-2 melanoma is -9.25% (active); with SN12C renal, 50.7%; in the experiment on UO-31 renal, 47.2%; with TK-10 renal, 62%; in the experiment with ACHN renal, 48.9%; in the experiment with CAKI-1 renal it was 34.3%. In addition, the growth was 21.7% in the experiment on A498 renal; 35.5% in the experiment on CCRF-CEM leukemia; 18.8% in the experiment with MOLT-4 leukemia; 11.1% in the experiment with SR leukemia; 39.2% in the experiment on RPMI-8226 leukemia; 68.3% in the experiment with OVCAR-5 ovarian. Besides, the growth in the experiment on OVCAR-4 ovarian is 58.9%; in the experiment with SK-OV-3 ovarian, 27.3%; in the experiment on IGROV1 ovarian, 51.3%; in the experiment on HS 578T breast it was 57.4%; with NCI/ADR-RES ovarian it was 17.4%.
On to `COc1ccc(C2=CC(c3ccc(Oc4ccnc5cc(Cl)ccc45)c(OC)c3)c3c(nc(OC)[nH]c3=O)N2)cc1` (configuration not stated), for which the growth with SK-MEL-2 melanoma is 91.9%; with SN12C renal, 63.7%; with UO-31 renal, 56.5%; with TK-10 renal it was 98.5%; with ACHN renal, 57.3%; with CAKI-1 renal, 82.9%. Further, the growth in the experiment on A498 renal was 69.6%; in the experiment on CCRF-CEM leukemia, 26.8%; in the experiment on MOLT-4 leukemia it was 7.77% (active); in the experiment with SR leukemia it was 13.4%; in the experiment on RPMI-8226 leukemia it was 28.8%; in the experiment with OVCAR-5 ovarian, 115%. The growth in the experiment with OVCAR-4 ovarian is 63.9%; in the experiment on SK-OV-3 ovarian, 102%; in the experiment on IGROV1 ovarian it was 86.6%; in the experiment on OVCAR-3 ovarian it was 58%; in the experiment on HS 578T breast, 97.1%; in the experiment with NCI/ADR-RES ovarian, 71.1%.
Take `O=C1CCCCN1CCCCC#Cc1ccccc1C#Cc1ccccn1`: the growth with SK-MEL-2 melanoma was 64.5%; in the experiment with SN12C renal it was 106%; with UO-31 renal it was 42.2%; in the experiment with TK-10 renal, 136%; with ACHN renal, 86.4%; in the experiment on CAKI-1 renal it was 121%. For the same molecule, the growth with A498 renal was 114%; in the experiment on CCRF-CEM leukemia it was 74%; in the experiment on MOLT-4 leukemia, 94.9%; with SR leukemia, 98.6%; with RPMI-8226 leukemia it was 107%; in the experiment on OVCAR-5 ovarian it was 95.2%. In addition, the growth was 95.2% in the experiment on OVCAR-4 ovarian; 118% in the experiment on SK-OV-3 ovarian; -11.3% (active) in the experiment with IGROV1 ovarian; 104% in the experiment on OVCAR-3 ovarian; 118% in the experiment on HS 578T breast; 92.2% in the experiment with NCI/ADR-RES ovarian.
As for `CCC1CCc2nc3sc(C(=O)Nc4ccccc4C)c(N)c3cc2C1` (configuration not stated), the growth is 21.9% in the experiment with SK-MEL-2 melanoma; 58% in the experiment on SN12C renal; 37.6% with UO-31 renal; 59.6% in the experiment on TK-10 renal; 47.4% with ACHN renal; 29.4% in the experiment on CAKI-1 renal. The growth with A498 renal is 33.2%; with CCRF-CEM leukemia, 18.7%; in the experiment with MOLT-4 leukemia, 39.7%; with SR leukemia it was 12.8%; in the experiment with RPMI-8226 leukemia it was 3.92% (active); with OVCAR-5 ovarian, 76.5%. Moreover, the growth in the experiment on OVCAR-4 ovarian was 89%; in the experiment with SK-OV-3 ovarian, 44.8%; with IGROV1 ovarian it was 65.3%; in the experiment with HS 578T breast it was 49.4%; in the experiment on NCI/ADR-RES ovarian, 18.4%.
`FC(F)(F)c1cccc(-n2nnc3cnc(Nc4ccc(N5CCCCC5)cc4)nc32)c1`: the growth in the experiment on SK-MEL-2 melanoma was 96.8%; with SN12C renal it was 91%; with UO-31 renal, 100%; in the experiment on TK-10 renal it was 97.2%; in the experiment with ACHN renal, 56%; in the experiment on CAKI-1 renal, 72.9%. In addition, the growth is 89.4% in the experiment on A498 renal; 34.1% in the experiment with CCRF-CEM leukemia; 63% in the experiment on MOLT-4 leukemia; 29.2% in the experiment on SR leukemia; 37.5% in the experiment on OVCAR-8 ovarian; 74.3% in the experiment on OVCAR-5 ovarian. Also, the growth is -9.56% (active) in the experiment with OVCAR-4 ovarian; 80.2% with SK-OV-3 ovarian; 88.8% in the experiment on IGROV1 ovarian; 82.4% with OVCAR-3 ovarian; 76.5% in the experiment on HS 578T breast; 76.9% in the experiment on NCI/ADR-RES ovarian.
